From article PMC5540273 (PLoS ONE, 2017)

What follows are compounds tested on PIK3C2B. Conditions: concentration: 1 μM, replicates: in singlicate; n = 1.
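Note: KINOMEscan kinase panel screen.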

SMILES	%Inh
FC(F)(F)c1ccc(/C=C/c2cncnc2Nc2ccc3[nH]c(Cc4ccccc4)nc3c2)cc1 [GW709199]	0%
O=C(Nc1cccc(-c2nn3ccccc3c2-c2ccnc(Nc3cccc(F)c3)n2)c1)c1c(F)ccc(F)c1Cl [GSK357952]	0%
O=C(Nc1ccccc1F)NC1CCN(c2ccnc(Nc3ccc(F)cc3)n2)CC1 [GSK1379800]	0%
Cc1occc1-c1ncc(OC[C@@H](N)Cc2c[nH]c3ccccc23)cc1-c1ccc2[nH]nc(C)c2c1.O=C(O)C(F)(F)F [GSK682037]	0%
C[C@@H]1CC[C@@H](C(=O)Nc2ccccc2)CN1c1cc(-c2ccc3c(N)n[nH]c3c2)nc(N)n1 [GSK2286062]	0%
Cl.NC(=O)c1cccc(Nc2nccc(Nc3ccc(Oc4c(Cl)cccc4Cl)c(Cl)c3)n2)c1 [GW659009]	0%
Cc1ccc(C(=O)Nc2ccc(Nc3ccnc4cc(-c5nccs5)ccc34)cc2O)cc1.Cl [GW494702]	0%
CNC(=O)c1ccccc1Nc1nc(Nc2ccc(N3CCOCC3)cc2)ncc1Cl.Cl [GSK1576028]	17%
COc1cc(Nc2nccc(-c3c(-c4cccc(NC(=O)c5c(F)cccc5F)c4)nn4ccccc34)n2)cc(OC)c1OC [GSK323521]	27%
Nc1ncnc2c1nc(-c1ccccc1)n2-c1ccccc1 [SKF-97293]	4%
Fc1ccc(-c2ncn(C3CCNCC3)c2-c2ccnc(Oc3ccc(-c4ccccc4)cc3)n2)cc1 [SB-245391]	27%
Cl.Cl.NCC(NCc1ccc(-c2ccnc3[nH]ccc23)s1)c1ccccc1 (stereo not shown) [GSK1321565]	0%
CC(=O)N1CCN(c2ccc(Nc3nccc(-c4sc(C(C)C)nc4-c4cccc(NS(=O)(=O)c5cccc(Cl)c5)c4)n3)cn2)CC1 [GSK1660437]	0%
COc1ccc(Nc2nccc(N3CCC(NC(=O)Nc4cccc(OC)c4)C3)n2)cc1 (stereo not shown) [GSK1379742]	13%
Cl.Cl.NCC(NC(=O)c1cc(-c2ccccc2)c(-c2ccnc3[nH]ccc23)s1)c1ccccc1 (stereo not shown) [GSK1321561]	0%
O=C(Nc1n[nH]c2cc(-c3ccoc3)ccc12)C1CC1 [SB-738481]	7%
Cl.c1ccc(-c2ccc3c(Nc4ccc5[nH]ccc5c4)ccnc3c2)nc1 [GW440138]	0%
COc1cc(Nc2nccc(-c3c(-c4cccc(NC(=O)c5c(F)cccc5F)c4)nn4ncccc34)n2)cc(OC)c1OC [GSK327238]	0%
CCCCc1nn2ncccc2c1-c1ccnc(Nc2ccc(N3CCN(C)CC3)cc2)n1 [GW684941]	66%

SMILES	%Inh
Nc1ncc(-c2ccc3nccc(-c4ccncc4)c3c2)cc1S(=O)(=O)N1CCOCC1 [GSK1627798]	99.5%
Cc1ccc(S(=O)(=O)Nc2ccc(Nc3nccc(Nc4cccc5[nH]ncc45)n3)cc2)cc1 [GSK581271]	0%
COc1ccc(Nc2nccc(NCCNC(=O)c3cc4ccccc4s3)n2)cc1 [GSK1379896]	0%
NCCCC(NC(=O)c1cc(Br)c(-c2ccnc3[nH]ccc23)s1)c1ccccc1.O=C(O)C(F)(F)F.O=C(O)C(F)(F)F (stereo not shown) [GSK1287544]	0%
CC(C)c1nc(-c2cccc(NS(=O)(=O)c3c(F)cccc3F)c2F)c(-c2ccnc(Nc3ccc(N4CCOCC4)nc3)n2)s1 [GSK2008607]	49%
O=C(NC1CCN(c2ccnc(Nc3ccc(F)cc3)n2)C1)c1cc2ccccc2s1 (stereo not shown) [GSK1379716]	0%
Nc1ncc(-c2cccnc2)c2scc(-c3ccc4c(c3)CCN4C(=O)Cc3ccccc3)c12 [GSK683281]	0%
CC(C)(C)c1ccc2nccc(Nc3cccc(O)c3)c2c1 [GW856795]	38%
COc1cccc(C2=C(Nc3ccc(Cl)c(C(=O)O)c3)C(=O)NC2=O)c1 [SB-390769]	0%
Cc1ccc(F)c(C(=O)Nc2cccc(-c3nn4ccccc4c3-c3ccnc(Nc4cccc(F)c4)n3)c2)c1F [GSK361061]	0%
O=C(Nc1n[nH]c2nc(-c3ccc(O)cc3)ccc12)C1CC1 [SB-710363]	0%
c1ccc(-c2n[nH]cc2Nc2ccnc3ccccc23)nc1 [GW694077]	29%
CCn1c(-c2nonc2N)nc2c(C#CC(C)(C)O)ncc(OCCCCN)c21.O=C(O)C(F)(F)F.O=C(O)C(F)(F)F [GSK507274]	0%
O=C(Nc1cccc(-c2nn3ccccc3c2-c2ccnc(Nc3cccc(C(F)(F)F)c3)n2)c1)c1c(F)cccc1F [GSK292658]	0%
Nc1n[nH]c2cnc(-c3ccccc3)cc12 [SB-642124]	0%
CN(c1ccc(NC(=O)Nc2cc(C(F)(F)F)ccc2F)cc1)c1ccnc(Nc2ccc(S(N)(=O)=O)cc2)n1 [GW809893]	29%
Clc1ccc(-c2nn3ncccc3c2-c2ccnc(Nc3ccc4c(c3)OCCO4)n2)cc1 [GW829116]	0%
Cn1cc(-c2[nH]c3cc(NC(=O)[C@H](N)C4CCCCC4)cc4c3c2C=NNC4=O)cn1	49%
